In the library only some 7.6% were active in any assay of this set; here they are far more common.
Cy5 interf NS3h = Cy5 fluorescence interference, HCV helicase counter-screen; Cy5-dT15 DNA with NS3h; actives lie on both sides; signal over control mean, under 1 quenches; fluorescence interference ratio at 100 µM; hit rate 6% among 16,000; AID 720488;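 active = compound fluorescence over control fluorescence at most 0.8, a quencher, or at least a set upper limit, an enhancer; inactive = ratio between 0.8 and the set upper limit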
NS3h inh CB = hepatitis C NS3 helicase inhibition, primary screen; NS3h Cy5-dT15 DNA binding, fluorescence polarization; hit rate 1.6% among 16,000; inhibition, % at 100 µM; AID 687043;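 active = inhibition above the average over every tested compound plus 3 SD, cut at about 40% in these data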
Large screens that a line does not name were inactive.

Cc1ccc(/C=C(\C#N)c2nc3ccccc3s2)cc1	none
CCOC(=O)C1=C(C)N=c2s/c(=C\c3ccc([N+](=O)[O-])o3)c(=O)n2C1c1ccc(C)cc1 (stereo not given)	Cy5 interf NS3h 0.752
O=C1S/C(=C/c2ccc3c(c2)OCO3)C(=O)N1CN1CCCC1	Cy5 interf NS3h 0.57
C/C(=N/N=C1\NC(=O)C(CC(=O)Nc2ccc(C(=O)O)cc2)S1)c1ccc([N+](=O)[O-])cc1 (stereo not given)	none
O=C(O)c1ccc(N2C(=O)CC(Cc3ccc(Cl)cc3)C2=O)cc1 (stereo not given)	none
CCOC(=O)c1ccc(NC(=O)c2ccc(OCC(C)C)cc2)cc1	none
CCC(CO)Nc1cc(N2CCOCC2)ccc1[N+](=O)[O-] (stereo not given)	Cy5 interf NS3h 0.727
O=C(CC1S/C(=N/N=C\c2ccco2)NC1=O)Nc1cccc(Cl)c1Cl (stereo not given)	none
CC(C)(C)N=CC(C=NC(C)(C)C)[N+](=O)[O-] (stereo not given)	none
CC(=O)CC(C)(C)Nc1ccccc1	Cy5 interf NS3h 0.745
O=C1c2cccnc2C(=O)N1c1ccc(Oc2ccc(N3C(=O)c4cccnc4C3=O)cc2)cc1	Cy5 interf NS3h 0.68
O=S(=O)(c1ccc2c(c1)C(=NO)c1cc(S(=O)(=O)N3CCCC3)ccc1-2)N1CCCC1	none
COc1cc(OC)c(NC(=O)c2ccc(Cl)c(Cl)c2)cc1Cl	none
O=C1N=c2ccc([N+](=O)[O-])cc2=C1c1sc(=S)n(Cc2ccco2)c1O	none
O=C(Nc1cc(Cl)cc(Cl)c1)c1ccc(I)cc1	none
CC(C)C(=O)Nc1ccc(Br)cc1C(=O)O	none
O=C1NC(=S)S/C1=C/c1ccc(OCc2ccc(Cl)cc2)cc1	none
CC(=C(C#N)C#N)c1ccc2c(c1)OCO2	Cy5 interf NS3h 0.74
O=S(=O)(Nc1nc2ccccc2nc1-n1cnc2ccccc21)c1ccccc1	none
Cc1cc(Cl)ccc1OCC(=O)Nc1ccc(F)c([N+](=O)[O-])c1	none
CC(=O)Nc1cc(-c2nc3ccccc3s2)ccc1Cl	Cy5 interf NS3h 0.737
CS(=O)(=O)N(CC(=O)Nc1ccc(Cl)cc1)c1ccc(Br)cc1	none
CCOC(=O)c1c(NC(=S)Nc2ccc(OC)cc2)sc2c1CCCCC2	none
CCOC(=O)Cc1cc(-c2ccccc2)nc2ccc3ccccc3c12	none
COc1cc(OC)cc(C(=O)N2CCN(C3CCC(c4ccccc4)CC3)CC2)c1 (stereo not given)	none
CN1C(=O)C(=Cc2ccccc2OCc2ccc([N+](=O)[O-])cc2)C(=O)N(C)C1=O	Cy5 interf NS3h 0.58
COc1ccc(C2=C/C(=C/c3ccc([N+](=O)[O-])cc3)C(=O)O2)c(OC)c1	Cy5 interf NS3h 0.67
O=C(C=C(O)c1ccc(F)cc1)C(F)(F)F	none
O=C1NC(=Nc2cccnc2)S/C1=C\c1cccc(F)c1	Cy5 interf NS3h 0.8
COC(=O)c1ccc(N2C(=O)c3ccccc3C2=O)cc1	none
CN1CCN(C(=O)CCN2C(=O)/C(=C/c3cccs3)SC2=S)CC1	Cy5 interf NS3h 0.58
CCC(CO)Nc1cc(Cl)ccc1[N+](=O)[O-] (stereo not given)	Cy5 interf NS3h 0.69
CCC(=O)Nc1cccc2c1C(=O)c1ccccc1C2=O	none
CCOC(=O)c1nc2ccccc2[nH]c1=O	none
O=C(c1ccc(Br)cc1)N1CCN(c2ccc(Cl)cc2[N+](=O)[O-])CC1	none
CCOc1cc(/C=C2\SC(=S)N(CC(C)C)C2=O)ccc1O	Cy5 interf NS3h 0.785
N#CC1=C(N)C(C#N)(C#N)C(c2ccc(Cl)cc2Cl)C2CCCC=C12 (stereo not given)	Cy5 interf NS3h 1.2
COC(=O)c1ccc2c(c1O)C(=O)c1ccccc1C2=O	Cy5 interf NS3h 0.799
Cc1[nH]c2ccccc2c1/C=N\Nc1ccc([N+](=O)[O-])cc1	none
O=C1C=CC(=O)N1c1ccc(Cc2ccc(N3C(=O)C=CC3=O)c(Cl)c2)cc1Cl	none
COc1ccc(C2CC(C(F)(F)F)n3ncc(C(=O)Nc4cccc(C(C)O)c4)c3N2)cc1OC (stereo not given)	Cy5 interf NS3h 0.699
COc1cccc(N2C(=O)C(=O)C(=C(O)c3ccccc3)C2c2ccc(Cl)cc2)c1 (stereo not given)	none
COC(=O)c1ccccc1NC(=O)CN(c1ccccc1)S(=O)(=O)c1ccccc1[N+](=O)[O-]	none
O=C(Cn1cnc([N+](=O)[O-])n1)Nc1ccc(F)cc1F	Cy5 interf NS3h 0.76
CN(C)c1ccc(NS(=O)(=O)c2ccc(F)cc2)cc1	none
O=C(O)CN1C(=O)/C(=C\c2ccc(OC(=O)c3ccc(Cl)cc3Cl)cc2)SC1=S	none
CCCc1noc(-c2ccccc2Cl)n1	Cy5 interf NS3h 0.76
CNC(=O)COc1ccc(C23CC4CC(CC(C4)C2)C3)cc1	none
CCC(C(C)=O)C(=O)Nc1ccccc1 (stereo not given)	none
CCOc1ccccc1NC(=O)c1cc([N+](=O)[O-])ccc1N1CCN(C)CC1	none
O=C(CSCc1cccc(Br)c1)Nc1cccc2cccnc12	none
COc1ccc(CNC(=O)c2cnn3c2NC(c2ccco2)CC3C(F)(F)F)cc1 (stereo not given)	Cy5 interf NS3h 0.749
CCOc1ccc(NC(=O)CC2S/C(=N/N=C\c3ccccc3OC)NC2=O)cc1 (stereo not given)	none
